# This is one part of a sample in which the strongest signals are shown more often than they occur.
# Key:
# Test in all cases: glycan array binding signal (z-score within array); higher = stronger binding
# Settings in all cases: glycan notation: IUPAC condensed, linker removed
# [1] = molecular target: Gal3S(b1-4)[Fuc(a1-3)]GlcNAc
# In short: (§1)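 Glycan array binding is given as a within-array Z-score, which can be read as non-binding when negative. The arrays, 3228 of them, came from the Consortium for Functional Glycomics database and were retained only where the protein sequence was available. Z-scores were averaged across arrays of the same protein sequence at different concentrations or buffers and across linkers.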
# [2] = molecular target: Gal3S6S(b1-4)GlcNAc6S
# In short: as §1
# [3] = molecular target: Gal6S(b1-3)GlcNAc6S
# In short: as §1
# [4] = molecular target: Gal6S(b1-4)GlcNAc6S
# In short: as §1
# [5] = molecular target: GalNAc(a1-3)Fuc(a1-2)Gal(b1-4)GlcNAc(b1-3)[GalNAc(a1-3)Fuc(a1-2)Gal(b1-4)GlcNAc(b1-6)]GalNAc
# In short: as §1
# [6] = molecular target: GalNAc(b1-3)Gal(a1-4)Gal(b1-4)GlcNAc
# In short: as §1
# [7] = molecular target: GalNAc(b1-4)Gal(b1-4)Glc
# In short: as §1
# [8] = molecular target: GalNAc(b1-4)GlcNAc(b1-3)GalNAc(b1-4)GlcNAc
# In short: as §1
# [9] = molecular target: GalNAc(b1-4)GlcNAc6S
# In short: as §1
# [10] = molecular target: GalNAc6S(b1-4)GlcNAc
# In short: as §1
# [11] = molecular target: GlcA3S(b1-3)Gal(b1-4)GlcNAc(b1-3)Gal(b1-4)Glc
# In short: as §1
# [12] = molecular target: GlcNAc(b1-2)[GlcNAc(b1-4)]Man(a1-3)[GlcNAc(b1-4)][GlcNAc(b1-2)Man(a1-6)]Man(b1-4)GlcNAc(b1-4)GlcNAc
# In short: as §1
# [13] = molecular target: GlcNAc(b1-3)Gal(b1-4)GlcNAc(b1-3)Gal(b1-4)GlcNAc(b1-2)[GlcNAc(b1-3)Gal(b1-4)GlcNAc(b1-3)Gal(b1-4)GlcNAc(b1-6)]Man(a1-6)[GlcNAc(b1-3)Gal(b1-4)GlcNAc(b1-3)Gal(b1-4)GlcNAc(b1-2)Man(a1-3)]Man(b1-4)GlcNAc(b1-4)[Fuc(a1-6)]GlcNAc
# In short: as §1
# [14] = molecular target: GlcNAc(b1-3)Gal(b1-4)GlcNAc(b1-3)Gal(b1-4)GlcNAc(b1-3)Gal(b1-4)GlcNAc(b1-2)[GlcNAc(b1-3)Gal(b1-4)GlcNAc(b1-3)Gal(b1-4)GlcNAc(b1-3)Gal(b1-4)GlcNAc(b1-6)]Man(a1-6)[GlcNAc(b1-3)Gal(b1-4)GlcNAc(b1-3)Gal(b1-4)GlcNAc(b1-3)Gal(b1-4)GlcNAc(b1-2)Man(a1-3)]Man(b1-4)GlcNAc(b1-4)[Fuc(a1-6)]GlcNAc
# In short: as §1
# [15] = molecular target: GlcNAc(b1-3)Gal(b1-4)GlcNAc(b1-3)Gal(b1-4)GlcNAc(b1-3)Gal(b1-4)GlcNAc(b1-3)Gal(b1-4)GlcNAc(b1-2)Man(a1-3)[GlcNAc(b1-3)Gal(b1-4)GlcNAc(b1-3)Gal(b1-4)GlcNAc(b1-3)Gal(b1-4)GlcNAc(b1-3)Gal(b1-4)GlcNAc(b1-2)Man(a1-6)]Man(b1-4)GlcNAc(b1-4)[Fuc(a1-6)]GlcNAc
# In short: as §1
# [16] = molecular target: GlcNAc(b1-4)GlcNAc(b1-4)GlcNAc
# In short: as §1
# [17] = molecular target: Man(a1-6)Man
# In short: as §1
# [18] = molecular target: Neu5Ac(a2-3)Gal(b1-3)GalNAc
# In short: as §1
# [19] = molecular target: Neu5Ac(a2-3)Gal(b1-3)GlcNAc(b1-3)Gal(b1-3)GlcNAc
# In short: as §1
# [20] = molecular target: Neu5Ac(a2-3)Gal(b1-3)[Fuc(a1-4)]GlcNAc
# In short: as §1
# [21] = molecular target: Neu5Ac(a2-3)Gal(b1-4)GlcNAc(b1-2)[Neu5Ac(a2-3)Gal(b1-4)GlcNAc(b1-6)]Man(a1-6)[Neu5Ac(a2-3)Gal(b1-4)GlcNAc(b1-2)Man(a1-3)][GlcNAc(b1-4)]Man(b1-4)GlcNAc(b1-4)GlcNAc
# In short: as §1
# [22] = molecular target: Neu5Ac(a2-3)Gal(b1-4)[Fuc(a1-3)]GlcNAc(b1-3)Gal
# In short: as §1
# [23] = molecular target: Neu5Ac(a2-3)Gal(b1-4)[Fuc(a1-3)]GlcNAc6S
# In short: as §1
# [24] = molecular target: Neu5Ac(a2-3)Gal6S(b1-4)[Fuc(a1-3)]GlcNAc
# In short: as §1
# [25] = molecular target: Neu5Ac(a2-6)Gal(b1-4)GlcNAc(b1-2)Man(a1-3)[GlcNAc(b1-2)Man(b1-4)GlcNAc(b1-2)Man(a1-6)]Man(b1-4)GlcNAc(b1-4)GlcNAc
# In short: as §1
# [26] = molecular target: Neu5Ac(a2-6)Gal(b1-4)GlcNAc(b1-2)Man(a1-3)[Man(a1-6)]Man(b1-4)GlcNAc(b1-4)GlcNAc
# In short: as §1
# [27] = molecular target: Neu5Ac(a2-6)Gal(b1-4)GlcNAc(b1-3)Gal(b1-4)[Fuc(a1-3)]GlcNAc(b1-3)Gal(b1-4)[Fuc(a1-3)]GlcNAc
# In short: as §1
# [28] = molecular target: Neu5Ac(a2-6)Gal(b1-4)GlcNAc6S
# In short: as §1
# [29] = molecular target: Neu5Ac(a2-8)Neu5Ac(a2-3)Gal(b1-4)GlcNAc
# In short: as §1
binder,measurement,setting,value
KISKRILTGKK [NK11 (Sus scrofa)],glycan array binding signal (z-score),[1],2.52
same,glycan array binding signal (z-score),[2],1.05
same,glycan array binding signal (z-score),[3],3.65
same,glycan array binding signal (z-score),[4],2.58
same,glycan array binding signal (z-score),[5],-0.542
same,glycan array binding signal (z-score),[6],0.262
same,glycan array binding signal (z-score),[7],-0.229
same,glycan array binding signal (z-score),[8],-0.419
same,glycan array binding signal (z-score),[9],2.55
same,glycan array binding signal (z-score),[10],0.009
same,glycan array binding signal (z-score),[11],-1.34
same,glycan array binding signal (z-score),[12],-0.207
same,glycan array binding signal (z-score),[13],2.97
same,glycan array binding signal (z-score),[14],2.73
same,glycan array binding signal (z-score),[15],0.231
same,glycan array binding signal (z-score),[16],-0.597
same,glycan array binding signal (z-score),[17],-0.205
same,glycan array binding signal (z-score),[18],0.104
same,glycan array binding signal (z-score),[19],-0.342
same,glycan array binding signal (z-score),[20],-0.073
same,glycan array binding signal (z-score),[21],0.405
same,glycan array binding signal (z-score),[22],0.515
same,glycan array binding signal (z-score),[23],3.52
same,glycan array binding signal (z-score),[24],-0.648
same,glycan array binding signal (z-score),[25],2.33
same,glycan array binding signal (z-score),[26],1.52
same,glycan array binding signal (z-score),[27],-0.044
same,glycan array binding signal (z-score),[28],0.729
same,glycan array binding signal (z-score),[29],-1.78

# — the supplement of paper PMC8728848
